# Bioassay records deposited in PubChem by National Center for Advancing Translational Sciences (NCATS).
# Shown are actives, neighbours in structure and some others; about 2.9% of the full set was active somewhere.
# A549 tox = counter-screen for Nrf2 inhibitors: cytotoxicity in A549 cells; AID 504648; Potency, µM (highest dose often 46 µM), for the others: at the top dose activity change, negative = cytotoxicity, actives largely listed as inhibitors; A549 ARE-Fluc cells, CellTiter-Fluor viability, 18-24 h; actives 0.16% (n = 390,000); further: on the % scale 0 is the no-effect control and ±100 the full control effect
#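 A549 ARE_Fluc cells in 5% FBS OPTI-MEM were exposed to compounds in concentration-response for 18-24 h at 37 deg C. Viability was read by CellTiter-Fluor fluorescence (Ex 405/Em 525) after 30 min, before the luciferase read.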
# Nrf2 block = Nrf2 pathway inhibition | A549 ARE-Fluc reporter, luciferase luminescence, 18-24 h | Potency, µM (top dose mostly 46 µM), inactives show top-dose activity change, negative = inhibition, most hits filed as inhibitors | actives 2.1% (n = 360,000) | AID 504444; further: on the % scale 0 is the no-effect control and ±100 the full control effect; nearly all actives have a fitted effect of over 60% in size
#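 In this cell-based qHTS, ARE-driven firefly luciferase in A549 cells reports Nrf2 activity; the luminescent signal after BugLite lysis is the measured value, with a prior CellTiter-Fluor read for cell health.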
# Nrf2 activator = activators of Nrf2 (ARE) signaling. AREc32 ARE-luciferase reporter (MCF7-derived line), luminescence, 24 h. Potency, µM (titrated, usually from 46.1 µM), for inactives: at the top dose activation, most hits filed as activators. actives 0.31% (n = 410,000). AID 624171; further: % of control where 0% means no effect; nearly all actives have a fitted effect of over 65% in size
#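 Luciferase luminescence (Steady-Glo, 30 min at room temperature) served as the read-out of ARE activation in AREc32 cells treated with compounds for 24 hr at 37 deg C.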
# ATXN2 expr inh = ATXN2 expression inhibition; Potency, µM (highest dose often 57 µM), without a hit: at the highest dose activity change, negative = inhibition, most hits filed as inhibitors; actives 0.72% (n = 360,000); HEK-293 ATXN2-luciferase reporter, luminescence, 24 h; further: on the % scale 0 is the no-effect control and ±100 the full control effect; nearly all actives have a fitted effect of over 55% in size
#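 ATXN2-luciferase reporter cells (luciferase flanked by upstream and downstream ATXN2 gene portions) were treated 24 h at 37 °C with compounds at up to 57 uM. SteadyGlo luminescence gave expression; GF-AFC fluorescence gave viability.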
# ATXN viability = viability counter-screen for ATXN expression inhibitors; actives 0.49% (n = 400,000); S2 cells (HEK-293 line with an ATXN2-luciferase reporter) viability, CellTiter-Fluor protease fluorescence, 24 h; Potency, µM (titrated, usually from 56.7 µM), usual class: cytotoxic; further: nearly all actives have a fitted effect of over 40% in size
# Numbers without * were called inactive; i = inactive; ? = inconclusive; / = no result shown; [ ] = remark or other dose. The call rests on the fitted dose curve; in most records, active means well fitted curve in the direction sought with a large enough effect; inconclusive means small, poorly fitted or top-dose-only effect, or another doubt; inactive means no such curve, though single readings can be large; an effect the other way counts as inactive or inconclusive. Potency means the concentration at half of the fitted maximal effect.
SMILES,A549 tox,Nrf2 block,Nrf2 activator,ATXN2 expr inh,ATXN viability
O=C(Nc1cc2c(cc1Br)OCCO2)c1cccs1,-9%,?,13µM*,41%,?
Cc1ccc(OCC(=O)Nc2cc(S(=O)(=O)N3CCOCC3)ccc2N2CCCC2)cc1,5%,15%,0%,-11%,i
O=C(Nc1nnc(-c2ccco2)s1)C1CCN(S(=O)(=O)c2ccc(Cl)cc2)CC1,-1%,-15%,0%,-18%,i
Cc1nnc(Sc2c(-c3ccccc3)c3ccc(Cl)cc3[nH]c2=O)s1,-13%,18µM*,-1%,4%,i
COc1ccccc1NC(=S)N(Cc1ccc(C)cc1)Cc1ccccn1,10%,-10%,0%,1%[11.3 µM],i
CCOC(=O)C1=C(c2ccccc2)NC(SC)=C(C#N)C1c1ccco1 (stereo unspecified),-13%[1.84 µM],?,21%,-3%,i
O=C1NC(=O)C(=Cc2ccc3nccc(-c4ccncc4)c3c2)S1,/,/,/,6.9µM*,/
CCCC(=O)NC(c1ccc2c(c1)OCO2)c1cc(Cl)c2cccnc2c1O (stereo unspecified),-1%,?,-1%,8.9µM*,i
Cc1ccc(/C(=N\O)c2oc3c(C)c4oc(=O)cc(C)c4cc3c2C)cc1,?,23µM*,0%,?,?
COc1ccc(-n2nnnc2S(=O)(=O)Cc2ccc(C(=O)O)cc2)cc1,0%,?,19%,?,?
CN(Cc1ccccc1)S(=O)(=O)c1ccc2[nH]c3c(c2c1)CCCCC3,2%,16µM*,3%,-36%,i
FC(F)(F)c1cc(-c2ccco2)nc(NCc2ccco2)n1,-1%,6%,10µM*,-20%,i
CCCc1nc2oc3ccccc3c(=O)c2c(=O)n1-c1ccc(C)cc1,0%,?,11µM*,115%,i
O=C(C1CCN(S(=O)(=O)c2ccccc2)CC1)N1CCN(Cc2ccc3c(c2)OCO3)CC1,2%,-19%,0%,-16%,i
CCc1ccc(OC(C)C(=O)N2CCC(c3nc4ccccc4s3)CC2)cc1 (stereo unspecified),-22%,18µM*,0%,0%,?
CN(C)c1cc[n+](CC(=O)Nc2ccc(Cl)cc2)cc1,2%,6.5µM*,0%,?,i
CC(=O)NNC(=S)NC(=O)c1ccc(C)cc1,7%,?,-1%,/,i
O=C1OC(c2ccc(F)cc2)=N/C1=C\c1ccc(Br)o1,3%,-7%,0%,-16%,i
Nc1nn(-c2ccccc2)c(N)c1N=Nc1cccc(F)c1,-8%,?,7%,54%,?
O=C1CCCCC1Nc1ccc2ccccc2c1 (stereo unspecified),?,18µM*,5%,79%,i
CC(C)C[C@@H](CN1CCC[C@@H]1CN1C(=S)NC[C@@H]1Cc1ccc(O)cc1)N1C[C@H](Cc2ccc(O)cc2)N(CC2CCCCCC2)C1=S,/,/,-4%,?,?
N#Cc1ccccc1COC(=O)c1ccc2c(c1)OCCO2,4%,-4%,2%,30%,i
CCC(Sc1nc2ccccc2c(=O)[nH]1)C(=O)Nc1ccc(C(C)=O)cc1 (stereo unspecified),1%,-18%,5%,38%[11.3 µM],i
Cc1cccc(-c2cc(NCCc3cccnc3)n3nccc3n2)c1,/,/,5%,-3%,i
Cc1sc2nc(-c3ccccn3)[nH]c(=O)c2c1-c1ccccc1,-9%,12µM*,5%,17%[11.3 µM],/
SMILES,A549 tox,Nrf2 block,Nrf2 activator,ATXN2 expr inh,ATXN viability
O=C(c1ccc(Nc2nccc(-c3cc4ccccc4s3)n2)cc1)N1CCC(N2CCCC2)CC1,/,/,/,19µM*,/
Cc1c(C(=O)N2CCN(Cc3ccc4c(c3)OCO4)CC2)sc2ncnc(N3CCN(c4ccccc4F)CC3)c12,-3%,1%,1%,/,?
Cc1cccc(-c2nnc(C3CCN(S(=O)(=O)c4cccc(Cl)c4)CC3)o2)c1,-7%,-5%,13%,1.6µM*,1.4µM*
CCc1cc(=O)oc2c(C)c(OS(C)(=O)=O)ccc12,3%,2%,0%,2%,i
COc1ccc(OCC(O)CNC(C)c2ccccc2)cc1 (stereo unspecified),6%,1%,4%,/,i
Cc1nc(N2CCCCC2)c2c(-c3cccs3)csc2n1,16%,2%,2%,-22%,i
CS(=O)(=O)c1ccc(NC(=O)c2cccc(S(=O)(=O)N3CCN(Cc4ccccc4)CC3)c2)cc1,-17%,13µM*,0%,-1%,?
C=CCc1cccc(/C=N/NC(=O)CCC(=O)Nc2ccc(F)cc2)c1O,7%,-10%,0%,3.5µM*,i
Cn1c(SCc2ccc(F)cc2)nc2ccc(C(=O)NCc3ccc(F)cc3)cc21,?,23µM*,0%,?,?
Cc1noc(/C=C/c2cccnc2)c1[N+](=O)[O-],?,18µM*,14%,?,?
Nc1nccc(Oc2ccc(NC(=O)c3c[nH]cc(-c4ccc(F)cc4)c3=O)cc2F)c1Cl,/,/,/,31µM*,/
CN1CC(c2ccccc2)C2(SC(=S)N(Cc3ccco3)C2=O)C12C(=O)Nc1ccccc12 (stereo unspecified),?,12µM*,3%,?,?
CC(=O)Cc1nsc(NC(=O)c2cc(-c3ccc(Cl)c(Cl)c3)oc2C)n1,-5%,-3%,0%,-2%,i
COCCn1c(SCC(=O)Nc2ccccc2)nc2c(oc3ccccc32)c1=O,-14%,?,0%,/,?
Cn1ncc2c(N3CCN(c4ccc(Cl)c(Cl)c4)CC3)ncnc21,1%,?,0%,0.95µM*,i
CCN(CC)C(=O)C(=O)c1ccn(-c2c(C)csc2C(=O)OC)c1,-3%,7%,-1%,8%,i
Cc1nn2c(C)c(C(=O)NCc3ccc(OC(C)C)cc3)cnc2c1-c1ccc(F)cc1,1%,6%,0%,/,/
CC(=O)Nc1ccc(SCCN2CC[C@@H](O)CCC2=O)cc1,-3%,13%,0%,10%,i
